Screens deposited in PubChem BioAssay by National Center for Advancing Translational Sciences (NCATS).
Sampled rows, rich in hits. Any-hit rate of the full collection: about 12%.
PI5P4Ka inh = blocks human PI5P4K alpha kinase activity. P48426. PI5P4Kalpha enzyme, ADP-Glo luminescence, 60 min; hits give low values. max response, %. actives 1.2% (n = 330,000); active = max response of -50% or lower; inconclusive = between -30% and -50%; inactive = -30% or higher; note: value at the top dose of about 77 µM; % is set by controls: 0 for no effect and ±100 for the full control effect
Target sequence (P48426 whole entry, looked up): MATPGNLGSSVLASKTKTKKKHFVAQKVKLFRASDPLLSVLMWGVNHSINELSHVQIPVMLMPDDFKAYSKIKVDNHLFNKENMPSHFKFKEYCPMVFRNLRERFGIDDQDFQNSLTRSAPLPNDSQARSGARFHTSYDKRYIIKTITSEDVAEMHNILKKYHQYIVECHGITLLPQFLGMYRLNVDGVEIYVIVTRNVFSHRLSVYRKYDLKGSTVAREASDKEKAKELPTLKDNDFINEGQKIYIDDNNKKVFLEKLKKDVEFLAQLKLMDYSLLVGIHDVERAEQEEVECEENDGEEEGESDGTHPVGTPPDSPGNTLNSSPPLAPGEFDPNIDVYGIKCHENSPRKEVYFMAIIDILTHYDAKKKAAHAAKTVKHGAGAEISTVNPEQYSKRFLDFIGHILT
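Quantitative HTS of the MLSMR library against PI5P4Kalpha with substrate. ATP added last at 5 microM final; room temperature, 60 minutes. Remaining ATP depleted, ADP converted and read as luminescence.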
G9a inh = G9a (human) methyltransferase inhibition | actives 8.8% (n = 350,000) | Potency, µM (titrated, usually from 102 µM), for inactives: at the highest dose activity, negative = inhibition, actives largely listed as inhibitors | G9a H3K9 monomethylation, AlphaScreen, 2 h; note: potency is the fitted concentration of half-maximal effect; % is set by controls: 0 for no effect and ±100 for the full control effect; nearly all actives have a fitted effect of over 75% in size
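Chemiluminescent proximity detection of H3K9 monomethylation, read after 10 min bead incubation in the dark. Reaction: 20 nM G9a, 500 nM biotin-H3K9 peptide, 20 uM SAM cofactor, 2 h, room temperature, following 15 min enzyme-compound preincubation.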
JMJD2A Tudor = blocks the human JMJD2A Tudor domain; O75164; AlphaScreen JMJD2A-Tudor / H3K4me3 peptide binding; Potency, µM (titrated, usually from 114 µM), for inactives: at the highest dose activity change, negative = inhibition, hits mostly inhibitors; actives 4.4% (n = 390,000); note: potency is the fitted concentration of half-maximal effect; % is set by controls: 0 for no effect and ±100 for the full control effect; nearly all actives have a fitted effect of over 50% in size
HP1b binding inh = blocks HP1-beta chromodomain binding to methylated histone tails. P83916. AlphaScreen HP1-beta / biotin-H3K9me3 peptide binding. Potency, µM (top dose mostly 114 µM), without a hit: at the highest dose activity change, negative = inhibition, most hits filed as inhibitors. actives 0.56% (n = 390,000). AID 540317; note: potency is the fitted concentration of half-maximal effect; nearly all actives have a fitted effect of over 70% in size
Target sequence (P83916 whole entry, looked up): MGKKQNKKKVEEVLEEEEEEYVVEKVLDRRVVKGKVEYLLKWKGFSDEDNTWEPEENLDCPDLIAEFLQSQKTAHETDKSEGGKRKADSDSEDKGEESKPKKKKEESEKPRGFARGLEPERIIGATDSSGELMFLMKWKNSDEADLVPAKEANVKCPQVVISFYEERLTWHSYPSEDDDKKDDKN
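Compound inhibition of the preformed complex between 50 nM HP1-beta and 50 nM biotinylated H3K9me3 peptide was read by AlphaScreen. Buffer was PBS pH 7.4 with 0.01% Tween-20. Incubations ran 30 min at room temperature, with 10 ug/mL donor/acceptor beads.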
BAZ2B block = blocks human BAZ2B. Q9UIF8. AlphaScreen BAZ2B-H3K14Ac peptide displacement. Potency, µM (titrated, usually from 114 µM), inactives show at the top dose activity change, negative = inhibition, usual class: inhibitors. actives 4.4% (n = 360,000); note: potency is the fitted concentration of half-maximal effect; % is set by controls: 0 for no effect and ±100 for the full control effect; nearly all actives have a fitted effect of over 60% in size
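BAZ2B (50 nM) with biotin-H3(5-23)K14Ac peptide (50 nM) in PBS pH 7.4, 0.01% Tween-20, preformed 30 min, then compound 30 min at room temperature; top concentration 110uM. AlphaScreen streptavidin donor/nickel chelate acceptor beads (10 ug/mL final), 20 min dark, signal read.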
PLK1 PBD block = PLK1 (human) polo-box domain binding inhibition | AID 720504 | actives 2.8% (n = 360,000) | P53350 | Plk1 PBD binding of FITC phosphopeptide, fluorescence polarization | Potency, µM, for inactives: max response, negative = inhibition, actives largely listed as inhibitors; note: potency is the fitted concentration of half-maximal effect; series mostly up to about 57 µM; % is set by controls: 0 for no effect and ±100 for the full control effect; nearly all actives have a fitted effect of over 65% in size
ADP-Glo counter = interferes with ADP-Glo detection without enzyme present; shares compounds with PI5P4Ka inh; ADP-Glo detection counter-screen, luciferase luminescence, no enzyme; Potency, µM (top dose mostly 76.9 µM), without a hit: at the top dose activity change, negative = inhibition, hits mostly inhibitors; 1,100 tested, under 10 active; AID 743285
Active calls of the source: *; ? = inconclusive; · = no result given; [ ] = another dose, or the depositor's remark. Unless noted, calls come from the whole dose curve; as a rule, active = well fitted curve in the direction sought with a large enough effect; inconclusive = small, poorly fitted or top-dose-only effect, or another doubt; inactive = no such curve, though single readings can be large; an effect the other way counts as inactive or inconclusive.

SMILES	PI5P4Ka inh	G9a inh	JMJD2A Tudor	HP1b binding inh	BAZ2B block	PLK1 PBD block	ADP-Glo counter
Cc1ccc(S(=O)(=O)N(CC(=O)Nc2ccccc2C(=O)O)c2ccccc2C)cc1	-50.6*	?	-7.0%	41.1%	-20.9%	-6.3%	0.0%
COc1ccc(C(=O)NCc2nnc(SC)n2C2CCCCC2)cc1	-54.1*	1.7%[59 µM]	-21.4%	18.5%	-5.1%	-6.8%	9.3%
COc1ccc(Cl)c2sc(NC(=O)c3ccc(S(=O)(=O)N4CCOCC4)cc3)nc12	·	-36.1%[59 µM]	-5.5%	20.2%[57 µM]	3.1%	·	·
Cc1onc(-c2ccccc2)c1-c1nnc(CN2CCN(S(=O)(=O)c3ccccc3F)CC2)o1	-0.4	10.8%[59 µM]	-12.8%	29.1%	1.2%	-1.6%	·
Cc1nc2c3ccccc3nc(NNC(=O)CCC(=O)N3CCN(c4ccccc4)CC3)n2n1	4.5	-10.2%	-4.6%	27.4%	-15.0%	-6.2%	·
CCC(C(=O)Nc1ccc(N2CCOCC2)c(S(=O)(=O)Nc2ccccc2OC)c1)c1ccccc1 (stereo not drawn)	1.3	·	-20.5%	11.4%	·	?	·
CCCCn1cc(S(=O)(=O)c2ccc(C)c(C)c2)c(=O)c2cc(F)c(N3CCN(C)CC3)cc21	·	-9.0%[59 µM]	-9.6%	27.2%	0.1%	·	·
CC[C@]12c3[nH]c4cc(-c5ccco5)ccc4c3CCN1C(=O)[C@@H](CC(=O)NCCCOC)C[C@@H]2C(=O)N1CCN(C(=O)C2CC2)CC1	2.9	·	-30.2%	16.5%	·	-18.0%	·
Cc1c(C(=O)O)sc2ncnc(N3CCCCC3C)c12 (stereo not drawn)	·	-0.4%[12.7 µM]	-1.9%	25.1%	8.7%	-8.5%	0.1%
O=C(Oc1ccc2c(c1)OCO2)c1cc2c(s1)CCC2	-53.1*	-31.0%[59 µM]	31.6µM*	?	-126.4%	-27.7%	-8.8%
CC1CCCCN1C(=O)Cn1cnc2cc([N+](=O)[O-])ccc2c1=O (stereo not drawn)	-68.8*	-5.9%	14.1µM*	-14.3%	?	9.47µM*	-3.1%
O=C(Nc1nc(-c2ccco2)cs1)c1ccccc1	-63.0*	?	?	-30.0%	56.2µM*	?	-2.3%
CS(=O)(=O)c1ccc(C(=O)Nc2nc(-c3ccco3)c(-c3ccco3)s2)cc1	-83.9*	10µM*	?	39.8µM*	39.8µM*	-26.9%	3.6%
c1ccc2c(CCNc3ncnc4nc[nH]c34)c[nH]c2c1	·	-1.2%	?	7.7%	-32.7%	-1.0%	-1.9%
CS(=O)(=O)N(CC(=O)N1CCCC1)c1cccc(F)c1	-5.1	-6.8%[0.501 µM]	-7.7%	47.7%	12.1%	-4.7%	·
CN(Cc1cc(Cl)cc(Cl)c1O)Cc1c(O)ccc2ccccc12	10.8	·	?	-6.9%[57 µM]	·	-7.4%	·
c1ccc(Cc2nnc3sc(-c4ccco4)nn23)cc1	-50.7*	35.5µM*	?	?	?	21.2µM*	2.5%
Cc1cccc(CCNC(=O)C2CCN(S(=O)(=O)N3CCOCC3)CC2)c1	-4.0	15.5%	-25.7%	-0.6%	1.3%	8.9%	·
CSc1ccc(CCNC(=O)c2ccc(-c3nc(COc4ccc(C)cc4)c(C)o3)cc2)cc1	·	?	2.8%	39.9%	1.2%	·	·
CC[C@]12c3[nH]c4cc(-c5ccco5)ccc4c3CCN1C(=O)[C@@H](CC(=O)NCCC1=CCCCC1)C[C@@H]2C(=O)N1CCN(C(=O)c2ccco2)CC1	-73.5*	·	?	9.3%	·	-5.0%	1.1%
NC(=O)C1CCN(CC(=O)Nc2ccc3c(c2)OCCO3)CC1	-63.2*	·	2.3%	-49.9%	·	-10.4%	-5.3%
O=C(Nc1nc(-c2ccco2)c(-c2ccco2)s1)C1CC(=O)N(c2ccc3c(c2)OCCO3)C1 (stereo not drawn)	-76.1*	?	25.1µM*	-86.9%	11.2µM*	?	3.0%
CC(C)Cc1c(O)nc(SCC(=O)N2CCCCCC2)[nH]c1=O	-50.3*	14.1%	-14.3%	27.5%	5.8%	1.0%	0.1%
CCOC(=O)C1=CCN(S(=O)(=O)c2ccc(C)cc2)C1c1ccccc1 (stereo not drawn)	9.7	·	·	·	·	-7.6%	·
CCn1nc(CC(=O)Nc2nnc(CC(=O)N3CCOCC3)s2)c2ccccc2c1=O	2.0	·	-11.1%	23.8%	1.1%	0.5%	-0.1%
SMILES	PI5P4Ka inh	G9a inh	JMJD2A Tudor	HP1b binding inh	BAZ2B block	PLK1 PBD block	ADP-Glo counter
COCCn1c(=NC(=O)c2ccc3c(c2)OCCO3)sc2cc(C(=O)OC)ccc21	·	6.3%[59 µM]	2.3%	25.6%[57 µM]	1.2%	·	·
COc1ccc(S(=O)(=O)Nc2ccc3c(c2)CCC3)cc1	-67.3*	-8.1%	10µM*	-12.1%	5.7%	3.77µM*	-4.0%
O=S(=O)(c1ccc(Br)cc1)N1CCOCC1	·	·	6.4%	13.1%	·	·	·
CCn1cc(C(=O)N2CCN(c3cccc(C)c3C)CC2)c(=O)c2ccc(C)nc21	-72.6*	3.0%	-21.6%	-32.2%	-34.3%	-5.9%	-6.5%
Cn1nnnc1SCc1nc2scc(-c3ccc(Cl)cc3)c2c(=O)[nH]1	-68.2*	-29.2%[12.7 µM]	-10.3%[11.4 µM]	38.2%	-18.7%	-9.4%	-1.5%
COC(=O)c1c[nH]c(=O)c2ccccc12	-56.3*	·	?	-17.2%	2.7%	15µM*	-6.5%
O=c1[nH]c2ccc(NCc3ccc(-c4ccc(F)cc4)o3)cc2[nH]1	·	-23.3%[59 µM]	-14.9%	65.5%	-30.8%	·	·
COCCN(CCOC)S(=O)(=O)c1ccc(C(=O)Nc2nc(C)c(C(C)=O)s2)cc1	·	36.7%[12.7 µM]	-17.6%	15.6%	-3.3%	-11.9%	·
O=C(O)c1ccc(Nc2nc3ccccc3nc2NS(=O)(=O)c2cccs2)cc1	?	50.1µM*	-23.0%	52.7%	-9.5%[57.1 µM]	?	-8.0%
Cc1c(NC(=O)Nc2ccc(Cl)c(C(F)(F)F)c2)c(=O)n(-c2ccccc2)n1C	·	5.8%[59 µM]	4.8%	31.4%	4.4%	·	·
Cc1c(C(=O)O)cccc1-c1ccc(/C=C2\SC(=O)NC2=O)o1	-56.5*	·	-27.6%	17.1%	-6.5%	-19.1%	-3.8%
Cc1ccc(CNC(=O)c2ccc(-n3cccc3)cc2)cc1	-90.3*	?	39.8µM*	22.4µM*	25.1µM*	?	3.8%
O=C(COc1ccccc1F)Nc1ccc(Cl)c(-c2nc3ccccc3[nH]2)c1	·	2.5%[59 µM]	-6.3%	51.7%	-19.1%	·	·
CCc1ccc(NC(=O)CCCc2nc(-c3ccco3)no2)cc1	·	-2.4%[59 µM]	-11.3%	28.3%	-2.5%	·	·
COc1cccc2c1C(=O)C[C@]1(CCCC[C@@H]1C)O2	2.1	11.9%[2.33 µM]	22.3%	65.1%	57.2%	-6.2%	-5.2%
O=c1[nH][nH]cc1C=Nc1ccc(Cl)cc1Cl	-5.6	-5.9%	-2.7%	25.8%	?	-3.4%	·
O=C(O)Cc1nc(-c2cccnc2)sc1-c1ccc(Br)cc1	-61.3*	?	-20.3%	-10.2%	-14.5%	?	-7.0%
